Data on 25 molecules can be found in PubChem BioAssay (Tox21).

A short description of assay [1]: qHTS assay to identify small molecule antagonists of the vitamin D receptor (VDR) signaling pathway - cell viability counter screen (AID 743225; active = well fitted curve in the direction sought with a large enough effect in the repeat runs; an effect the other way counts as inactive or inconclusive; also: nearly all actives have a fitted effect of over 50% in size; also: potency is read from the fitted curve at half-maximal effect). In a few lines: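 Read-out: CellTiter-Glo luminescence measured 30 min after reagent addition at room temperature. Cells were VDR-bla HEK 293T exposed 16 h at 37C, 5% CO2, to compound with 3 nM final calcitriol agonist.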
In general terms: In qHTS, concentration-response curves come from the screen itself.

Assay [2] is described as follows: qHTS assay to identify small molecule agonists of the NFkB signaling pathway - cell viability counter screen (AID 1159515). Also: series mostly up to about 61 µM; nearly all actives have a fitted effect of over 55% in size. Put shortly:
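Read by CellTiter-Glo luminescence (30 min, room temperature) in the wells also used for the beta-lactamase FRET read. ME-180 NFkB-bla cells at 2,000 per well were plated overnight, then exposed to compound for 5 hr at 37 C.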

A short description of assay [3]: qHTS assay to identify small molecule agonists of the endoplasmic reticulum stress response signaling pathway (AID 1159516; active = well fitted activation curve with a large enough effect in the signal ratio in the repeat runs, not every such curve was filed as active; the % refers to the signal ratio). Put shortly:
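Ratiometric FRET readout (405 nm excitation; 460 and 530 nm emission) of a beta-lactamase gene driven by the ER stress response element, after 2 hr substrate loading. HeLa ESRE-bla cells were seeded overnight and treated with compounds for only 5 hr at 37 C.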

A short description of assay [4]: qHTS assay to identify small molecule agonists of the endoplasmic reticulum stress response signaling pathway - cell viability counter screen (AID 1159517). Also: series mostly up to about 61 µM; nearly all actives have a fitted effect of over 50% in size. Put shortly:
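Steps: seed 1,500 ESRE-bla HeLa cells per well; incubate overnight at 37 C, 5% CO2; add compounds in DMSO for 5 hr; run FRET substrate 2 hr RT; add CellTiter-Glo, wait 30 min, read luminescence.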

A short description of assay [5]: qHTS assay to identify small molecule antagonists of the retinoid-related orphan receptor gamma (ROR-gamma) signaling pathway - cell viability counter screen (AID 1159520; active = well fitted curve in the direction sought with a large enough effect in the repeat runs; an effect the other way counts as inactive or inconclusive; also: nearly all actives have a fitted effect of over 50% in size). In a few lines:
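Tet-on ROR gamma CHO cells were given compounds for 2 hr, then doxycycline hyclate at 1 uM final, and incubated 16 hr at 37 C. Viability was measured as ATP content by CellTiter-Glo luminescence.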

The target in assay [6] is Nuclear receptor ROR-gamma (Homo sapiens) (UniProt P51449). Kind of assay: qHTS assay to identify small molecule antagonists of the retinoid-related orphan receptor gamma (ROR-gamma) signaling pathway (AID 1159521; active = well fitted curve in the direction sought with a large enough effect in the repeat runs; an effect the other way counts as inactive or inconclusive; also: nearly all actives have a fitted effect of over 50% in size; also: potency is read from the fitted curve at half-maximal effect). Put shortly:
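CHO Tet-on RORγ, RORE-luc reporter. Cpd 2 h pre-incubation, then dox hyclate 1 uM final, 16 h, 37 C/5% CO2. ONE-Glo luminescence; decrease = antagonist.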

The nature of assay [7]: qHTS assay to identify small molecule agonists of the AP-1 signaling pathway - cell viability counter screen (AID 1159525). Also: nearly all actives have a fitted effect of over 55% in size. Also: potency is read from the fitted curve at half-maximal effect. In a few lines: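 Same-well cytotoxicity counter screen of the Tox21 10K library in ME-180 cells. The readout is ATP-dependent luminescence after 5 h compound treatment. Data are normalised to DMSO and tetra n-octyl ammonium bromide controls.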
Assay [8] can be described thus: qHTS assay to identify small molecule agonists of the AP-1 signaling pathway (AID 1159526).
Assay [9] addresses Retinoic acid receptor RXR-alpha (Homo sapiens) (UniProt P19793). In words: qHTS assay to identify small molecule agonists of the RXR signaling pathway (AID 1159527). Also: nearly all actives have a fitted effect of over 35% in size. Also: potency is read from the fitted curve at half-maximal effect. In a few lines:
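Read-out: beta-lactamase FRET ratio (405 nm excitation, 460 and 530 nm emission) after 2 hr substrate loading at room temperature. Cells were RXR-alpha-UAS-bla HEK 293T treated with compounds for 16 hr in 2% charcoal-stripped FBS medium.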

Assay [10] is described as follows: qHTS assay to identify small molecule agonists of the RXR signaling pathway - cell viability counter screen (AID 1159529; active = well fitted curve in the direction sought with a large enough effect in the repeat runs; an effect the other way counts as inactive or inconclusive; also: nearly all actives have a fitted effect of over 50% in size; also: potency is read from the fitted curve at half-maximal effect). Put shortly:
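HEK 293T RXRa-bla cells, 2% CS-FBS; 5 h settle; cpd 16 h 37 C, 5% CO2; CellTiter-Glo 30 min RT, luminescence. Tetraoctyl ammonium bromide as positive control.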

Molecules are shown by their SMILES. Several values for one entry are separate records, joined by “and”; a condition that tells them apart may be missing. Equal values may be shown once. Results filed as inconclusive are left out. Some compounds were tested as several samples or in several runs, with calls that do not always agree. Activity calls are given as the source filed them. Unless noted, calls follow the shape of the full dose curve.

Chain of Retinoic acid receptor RXR-alpha (Homo sapiens) (P19793 whole entry, looked up): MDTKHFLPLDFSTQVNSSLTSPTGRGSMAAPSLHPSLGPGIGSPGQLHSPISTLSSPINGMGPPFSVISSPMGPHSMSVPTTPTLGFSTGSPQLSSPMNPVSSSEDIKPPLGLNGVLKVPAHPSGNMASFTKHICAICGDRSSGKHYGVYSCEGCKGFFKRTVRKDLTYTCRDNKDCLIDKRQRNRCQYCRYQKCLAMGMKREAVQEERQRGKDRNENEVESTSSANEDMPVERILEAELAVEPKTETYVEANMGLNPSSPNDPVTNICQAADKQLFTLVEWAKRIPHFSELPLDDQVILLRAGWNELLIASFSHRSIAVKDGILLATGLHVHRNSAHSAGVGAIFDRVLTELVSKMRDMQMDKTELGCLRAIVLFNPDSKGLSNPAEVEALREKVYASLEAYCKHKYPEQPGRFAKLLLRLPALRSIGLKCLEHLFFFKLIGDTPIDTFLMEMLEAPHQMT

Turning to `Cc1cccc(C)c1[N+](=O)[O-]`, the Potency entry in assay [1], in [2], in assay [3], in [4], in [5] and in assay [6] was “inactive” in each case. The Potency result in [7], in assay [9] and in [10] was “inactive” each time. Moreover, the molecule was called inactive in assay [8].

Regarding `CN=C(NC#N)NCCSCc1nc[nH]c1C`, the Potency result in [1], in [2], in [3], in [4], in [5] and in assay [6] was “inactive” in each case. The Potency entry in [7], in assay [9] and in assay [10] was “inactive” each time. Besides, the molecule was classed as inactive in assay [8].

As to `Cc1cc(C)cc(O)c1`, the Potency entry in [1], in [2], in [3], in assay [5], in [6] and in [7] was “inactive” each time. For the same molecule, the Potency result in assay [9] and in assay [10] was “inactive” throughout. Moreover, the molecule was called inactive in [8].

As for `CCc1cccc(CC)c1N`, the Potency result in assay [1], in assay [2], in assay [3], in [5], in assay [6] and in assay [7] was “inactive” in each case. For the same molecule, the Potency result in [9] and in assay [10] was “inactive” throughout. Further, the molecule was called inactive in assay [8].

Regarding `COCN(COC)c1nc(N(COC)COC)nc(N(COC)COC)n1`, the Potency result in [1], in [2], in assay [3], in [4], in assay [5] and in assay [6] was “inactive” throughout. Moreover, the Potency entry in assay [7], in assay [9] and in assay [10] was “inactive” throughout. In addition, the outcome in [8] was inactive.

`CC(O)CNCC(C)O` (stereo not drawn): the Potency result in assay [1], in assay [2], in [3], in assay [4], in assay [5] and in assay [6] was “inactive” in each case. Further, the Potency result in assay [7], in assay [9] and in assay [10] was “inactive” each time. In addition, in [8], the molecule was classed as inactive.

`CC(=O)Nc1ccc(CC(=O)O)cc1`: the Potency entry in assay [1], in [2], in assay [3], in [5], in assay [6] and in assay [7] was “inactive” throughout. Moreover, the Potency result in [9] and in [10] was “inactive” each time. Also, the outcome in [8] was inactive.

For the molecule `CC/C=C(\C(=O)N[C@@H]1C(=O)N2C(C(=O)OCOC(=O)C(C)(C)C)=C(COC(N)=O)CS[C@H]12)c1csc(N)n1`, the Potency result in assay [1], in assay [2], in assay [3], in assay [4], in assay [5] and in assay [6] was “inactive” in each case. For the same molecule, the Potency entry in [7] and in assay [10] was “inactive” in each case. The call in assay [8] was inactive.

For `CC(C)(CO)CO`, the Potency result in [1], in assay [2], in assay [3], in assay [4], in assay [5] and in [6] was “inactive” throughout. Besides, the Potency result in assay [7], in assay [9] and in [10] was “inactive” throughout. Moreover, the molecule was classed as inactive in assay [8].

For `c1cnc2c(c1)ccc1cccnc12`, the Potency is 5.49 µM (active) and 7.76 µM (active) in assay [1]; 1.95 µM (active) and 5.45 µM (active) and 6.11 µM (active) in assay [6]. Further, the Potency result in assay [2], in assay [3], in assay [4], in assay [5], in assay [7] and in assay [10] was “inactive” each time.

On to `CCCCC(CC)COC(=O)c1ccc(C(=O)OCC(CC)CCCC)cc1` (stereo not drawn), for which the Potency entry in assay [1], in assay [2], in [3], in assay [4], in [5] and in [6] was “inactive” throughout. The Potency result in [7], in assay [9] and in [10] was “inactive” each time. Also, the outcome in [8] was inactive.

As for `CS(=O)(=O)c1ccc(Cl)cc1`, the Potency result in assay [1], in assay [2], in assay [3], in assay [4], in [5] and in assay [6] was “inactive” in each case. Moreover, the Potency result in assay [7], in assay [9] and in assay [10] was “inactive” each time. Also, the call in assay [8] was inactive.

Regarding `C1CCCNCC1`, the Potency entry in assay [1], in assay [2], in [3], in [4], in assay [5] and in assay [6] was “inactive” in each case. Also, the Potency result in assay [7], in [9] and in assay [10] was “inactive” each time. Further, in assay [8], the molecule was called inactive.

Consider `COc1ccc2cc3[n+](cc2c1OC)CCc1cc2c(cc1-3)OCO2`, for which the Potency entry in [2], in assay [3], in [4], in assay [5], in assay [6] and in assay [7] was “inactive” each time. Besides, in assay [8], the call was inactive.

Regarding `Cc1cc(C)c(O)c(C)c1`, the Potency result in assay [1], in [2], in [3], in assay [4], in [5] and in [6] was “inactive” each time. Moreover, the Potency entry in assay [7], in assay [9] and in [10] was “inactive” throughout. Further, the molecule was classed as inactive in [8].

As for `CC(=O)OC[C@H]1O[C@@](COC(C)=O)(O[C@H]2O[C@H](COC(C)=O)[C@@H](OC(C)=O)[C@H](OC(C)=O)[C@H]2OC(C)=O)[C@@H](OC(C)=O)[C@@H]1OC(C)=O`, the Potency entry in assay [1], in assay [2], in assay [3], in assay [4], in [5] and in [6] was “inactive” throughout. The Potency result in [7], in assay [9] and in assay [10] was “inactive” each time. In addition, in assay [8], the outcome was inactive.

Regarding `OCc1ccc(Cl)cc1Cl`, the Potency result in assay [1], in assay [2], in assay [3], in [5], in assay [6] and in assay [7] was “inactive” throughout. For the same molecule, the Potency entry in assay [9] and in assay [10] was “inactive” each time. The result in [8] was inactive.

For `O=C(NCC1CCCCN1)c1cc(OCC(F)(F)F)ccc1OCC(F)(F)F` (stereo not drawn), the Potency result in [1], in assay [2], in [3], in assay [4], in assay [5] and in assay [6] was “inactive” throughout. Also, the Potency result in assay [7], in assay [9] and in assay [10] was “inactive” in each case. The outcome in assay [8] was inactive.

Turning to `O=C1CCCCCCCCCCC1`, the Potency entry in [1], in [2], in assay [3], in [4], in assay [5] and in assay [6] was “inactive” in each case. In addition, the Potency entry in [7] and in assay [10] was “inactive” in each case. For the same molecule, the result in assay [8] was inactive.

For the molecule `CCOC(=O)c1ccc(O)cc1`, the Potency result in [1], in assay [2], in [3], in [4], in [5] and in assay [6] was “inactive” throughout. The Potency result in [7], in assay [9] and in [10] was “inactive” each time. Further, the outcome in assay [8] was inactive.

Take `CC/C(C)=N/O`: the Potency result in assay [1], in [2], in [3], in assay [4], in assay [5] and in assay [6] was “inactive” each time. Besides, the Potency result in [7], in assay [9] and in assay [10] was “inactive” each time. In assay [8], the molecule was called inactive.

On to `O=C(Cl)c1ccc(C(=O)Cl)cc1`, for which the Potency entry in assay [1], in assay [2], in assay [3], in [4], in assay [5] and in [6] was “inactive” each time. Further, the Potency result in assay [7], in assay [9] and in assay [10] was “inactive” in each case. Besides, the molecule was classed as inactive in [8].

In the case of `CC1=CC(=O)CC(C)(C)C1`, the Potency entry in assay [1], in assay [2], in assay [3], in [4], in assay [5] and in assay [9] was “inactive” in each case. The Potency in assay [6] was 2.5 µM (active) and inactive; in [7], 25.3 µM (active) and inactive; in [10], 25.3 µM (active) and inactive. In addition, in assay [8], the molecule was classed as inactive.

Take `N#CCC(=O)O`: the Potency entry in assay [1], in [2], in assay [3], in assay [4], in assay [5] and in [6] was “inactive” each time. Moreover, the Potency result in assay [7], in assay [9] and in assay [10] was “inactive” each time. Also, the result in [8] was inactive.

Regarding `CCCOC(=O)NCCCN(C)C`, the Potency result in assay [1], in [2], in [3], in assay [5], in [6] and in [7] was “inactive” each time. In assay [10], the Potency result was “inactive”. Besides, the molecule was called inactive in [8]. Further, the Potency in assay [9] is 21.9 µM (active) and inactive.
